Consider four compounds from PubChem BioAssay.

Structures are written as SMILES. Results filed as inconclusive are left out. Active and inactive are the calls of the source.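 How the source made its calls, unless noted: active means percent response above a set limit, the screen-wide mean plus 3 SD (cut at about 130% in these data); inactive means the rest.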

Assay [1] in a line: yeast TOR pathway RPL19A-GFP modulators, primary screen, cell-based, S. cerevisiae, multiplex flow cytometry (AID 1862; in the data active means percent of DMSO control GFP below about 86%;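 further: lower values mimic rapamycin by blocking the RPL19A rise seen in DMSO cells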). The following applies: S. cerevisiae RPL19A-GFP strain, flow cytometry fluorescence, 3 h; at 10 µM; stronger effect = lower value. On the technique in general: Flow cytometry measures light scatter and fluorescence of single cells or particles in a stream.
The nature of assay [2]: modulators of MEP2-GFP levels in yeast, primary screen, S. cerevisiae, multiplex flow cytometry (AID 1867;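 active means GFP response, as percent of the DMSO control, above the screen-wide mean plus 3 SD, about 139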;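 further: median GFP channel fluorescence of barcode-gated MEP2-GFP cells measured by flow cytometry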). The following applies: S. cerevisiae MEP2-GFP strain, 3 h, at 10 µM, stronger effect = higher value, 100% means same as DMSO wells.
Assay [3] is described as follows: modulators of CIT2-GFP expression in yeast, primary screen, S. cerevisiae, GFP fusion, multiplex flow cytometry (AID 1870).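 Further: barcoded CIT2-GFP strain pooled with four other GFP strains with rapamycin as positive control; median GFP fluorescence per well over plate mean of DMSO wells so 100% = DMSO.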 The conditions noted are these: 3 h, at 10 µM, stronger effect = higher value.
Assay [4] is described as follows: modulators of LAP4-GFP expression in yeast, primary screen, S. cerevisiae, multiplex flow cytometry (AID 1873;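 active means GFP signal, as percent of the solvent control, above the screen mean plus 3 SD, about 149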). The conditions noted are these: 3 h, at 10 µM, stronger effect = higher value.
Assay [5] is described as follows: modulators of AGP1-GFP expression in yeast TOR pathway, primary screen, cell-based, multiplex flow cytometry, S. cerevisiae (AID 1887;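 active means GFP signal above the screen-wide mean plus 3 SD, that is over about 124.5% of the solvent control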;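 further: AGP1-GFP fusion strain of S. cerevisiae within a five-strain barcoded multiplex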). The following applies: 3 h, at 10 µM, stronger effect = higher value.
Assay [6] can be described thus: inhibitors of CD8+ T cell-vesicle binding, pilot screen, LFA-1/ICAM-1 modulator project, MLPCN validation set, flow cytometry (AID 2523;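 active means response below a set limit, under 55% cells CD8-positive and vesicle-bound, and CD8 cells' 90th-percentile brightness under 279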;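 on vesicle binding response: mean PE anti-B7-1 fluorescence of CD8+ cells relative to row control; 100% = QL9-loaded vesicles with DMSO vehicle in the same plate row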). The conditions noted are these: 2C mouse CD8+ T cells, at 7 µM, stronger effect = lower value; double positive events: measured here: CD8+/vesicle+ event percentage.
Assay [7] deals with Integrin beta-1 (Homo sapiens) + Integrin alpha-4 (Homo sapiens) (UniProt P13612+P05556). Kind of assay: inhibition of HUTS-21 binding to VLA-4, pilot screen, VLA-4 allosteric modulator project, U937 cells, HUTS-21 mAb, flow cytometry, validation set (AID 2674;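 active means inhibition above 50%, about 3 SD of the validation set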;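 further: antibody binding induced by the VLA-4 ligand LDV present at three times its Kd; 0% = LDV ligand with antibody and no compound and 100% = antibody without LDV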). The following applies: HUTS-21 LIBS mAb binding, at 6.7 µM, stronger effect = higher value, binding induced by LDV ligand.
Sequence of Integrin beta-1 (Homo sapiens) + Integrin alpha-4 (Homo sapiens) (P05556 whole entry, looked up): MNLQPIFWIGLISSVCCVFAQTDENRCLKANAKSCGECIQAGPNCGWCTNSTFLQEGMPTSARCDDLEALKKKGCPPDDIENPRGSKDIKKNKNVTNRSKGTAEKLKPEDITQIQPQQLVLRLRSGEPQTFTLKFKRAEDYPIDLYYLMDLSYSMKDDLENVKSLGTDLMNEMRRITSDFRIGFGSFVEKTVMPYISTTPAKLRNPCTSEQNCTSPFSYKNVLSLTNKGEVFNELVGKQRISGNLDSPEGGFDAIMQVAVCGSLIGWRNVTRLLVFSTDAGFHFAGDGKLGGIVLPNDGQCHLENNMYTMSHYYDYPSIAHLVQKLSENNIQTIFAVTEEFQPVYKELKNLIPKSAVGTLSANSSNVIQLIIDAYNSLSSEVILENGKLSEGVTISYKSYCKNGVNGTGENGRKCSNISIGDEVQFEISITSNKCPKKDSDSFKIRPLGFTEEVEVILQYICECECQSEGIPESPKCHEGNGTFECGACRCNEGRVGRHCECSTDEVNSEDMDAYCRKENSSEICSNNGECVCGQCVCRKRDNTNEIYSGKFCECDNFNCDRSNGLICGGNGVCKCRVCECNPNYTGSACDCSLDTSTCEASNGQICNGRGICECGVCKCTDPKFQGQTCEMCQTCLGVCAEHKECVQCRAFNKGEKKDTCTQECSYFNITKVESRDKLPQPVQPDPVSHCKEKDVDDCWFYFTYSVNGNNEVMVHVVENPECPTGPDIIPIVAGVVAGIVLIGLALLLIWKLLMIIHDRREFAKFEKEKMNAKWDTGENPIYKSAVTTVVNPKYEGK
Sequence of Integrin beta-1 (Homo sapiens) + Integrin alpha-4 (Homo sapiens) (P13612 whole entry, looked up): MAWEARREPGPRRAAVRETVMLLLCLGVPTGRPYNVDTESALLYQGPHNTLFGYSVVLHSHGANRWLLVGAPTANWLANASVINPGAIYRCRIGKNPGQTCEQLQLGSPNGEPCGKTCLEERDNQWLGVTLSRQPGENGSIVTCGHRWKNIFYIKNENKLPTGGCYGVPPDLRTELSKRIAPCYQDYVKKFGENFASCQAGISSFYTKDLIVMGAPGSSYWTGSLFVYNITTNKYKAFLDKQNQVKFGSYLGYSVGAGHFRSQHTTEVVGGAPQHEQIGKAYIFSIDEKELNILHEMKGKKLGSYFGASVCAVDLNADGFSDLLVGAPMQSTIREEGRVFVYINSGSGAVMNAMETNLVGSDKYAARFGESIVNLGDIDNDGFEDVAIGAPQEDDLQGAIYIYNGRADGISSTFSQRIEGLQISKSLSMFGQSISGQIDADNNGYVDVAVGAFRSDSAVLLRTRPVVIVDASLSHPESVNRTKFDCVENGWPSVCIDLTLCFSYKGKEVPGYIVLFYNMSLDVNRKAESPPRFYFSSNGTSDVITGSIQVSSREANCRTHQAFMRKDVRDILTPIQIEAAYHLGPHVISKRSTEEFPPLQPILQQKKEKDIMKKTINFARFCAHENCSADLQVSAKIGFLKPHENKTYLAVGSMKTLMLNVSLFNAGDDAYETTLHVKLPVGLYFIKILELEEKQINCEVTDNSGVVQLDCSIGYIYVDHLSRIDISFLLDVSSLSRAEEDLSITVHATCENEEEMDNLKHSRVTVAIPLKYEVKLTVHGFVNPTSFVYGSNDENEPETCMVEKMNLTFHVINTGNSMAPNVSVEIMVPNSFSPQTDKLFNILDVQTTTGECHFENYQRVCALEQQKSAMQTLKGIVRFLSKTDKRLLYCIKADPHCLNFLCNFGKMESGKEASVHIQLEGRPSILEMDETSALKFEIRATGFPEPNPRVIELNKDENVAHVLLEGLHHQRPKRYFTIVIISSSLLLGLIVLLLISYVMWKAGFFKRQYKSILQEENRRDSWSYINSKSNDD
Assay [8] can be described thus: superoxide lowering in aged yeast cells, pilot screen, validation compound set (AID 2706;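 active means superoxide response below 65% of plate, a cut near 3 SD across the whole screen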;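 further: yeast exposed to compound for one week at 30 degrees C before staining; 100% = mean of all compound wells on the same plate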). The following applies: S. cerevisiae aging, superoxide DHE fluorescence; at 10 µM; stronger effect = lower value.
The target of assay [9] is Beta-adrenergic receptor kinase 1 (Homo sapiens) (UniProt P25098). Nature of the assay: GRK2 binders displacing RNA aptamer, biochemical, validation, human GRK2, bead flow cytometry (AID 488806;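 active means aptamer binding inhibition above 30%, about 3 SD of noise from non-fluorescent compounds; inactive means inhibition at or below 30%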). The following applies: bead-bound GRK2, FAM-aptamer displacement, at 10 µM, stronger effect = higher value.
Sequence of Beta-adrenergic receptor kinase 1 (Homo sapiens) (P25098 whole entry, looked up): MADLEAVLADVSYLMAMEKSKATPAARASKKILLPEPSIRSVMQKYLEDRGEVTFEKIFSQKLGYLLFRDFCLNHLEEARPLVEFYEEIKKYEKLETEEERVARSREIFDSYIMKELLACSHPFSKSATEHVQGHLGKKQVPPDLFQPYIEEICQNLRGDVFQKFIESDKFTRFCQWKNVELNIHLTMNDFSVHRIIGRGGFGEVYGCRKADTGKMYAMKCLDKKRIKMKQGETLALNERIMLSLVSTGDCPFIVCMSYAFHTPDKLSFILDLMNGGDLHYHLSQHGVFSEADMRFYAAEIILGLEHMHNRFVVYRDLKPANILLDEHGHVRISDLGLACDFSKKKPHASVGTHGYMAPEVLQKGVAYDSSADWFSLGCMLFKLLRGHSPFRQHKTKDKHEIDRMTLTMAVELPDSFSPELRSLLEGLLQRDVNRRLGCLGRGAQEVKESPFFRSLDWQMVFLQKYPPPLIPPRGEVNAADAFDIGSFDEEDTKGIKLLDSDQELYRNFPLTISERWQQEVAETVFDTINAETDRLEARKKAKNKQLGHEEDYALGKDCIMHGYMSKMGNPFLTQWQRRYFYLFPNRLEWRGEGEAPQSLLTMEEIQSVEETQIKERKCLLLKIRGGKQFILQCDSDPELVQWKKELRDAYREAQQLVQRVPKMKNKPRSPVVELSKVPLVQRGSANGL
In assay [10] the target is Beta-2 adrenergic receptor (Homo sapiens) (UniProt P07550). Kind of assay: beta2AR agonists driving receptor internalization, pilot screen, cell-based, FAP fluorogen, flow cytometry, validation set (AID 504459;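 active means percent response above 42, roughly 3 SD of non-fluorescent test compounds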;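 further: agonist-driven loss of surface beta2AR via internalization measured by FAP dye flow cytometry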). The conditions noted are these: Am2.2-beta2AR cells, FAP surface receptor flow cytometry; at 10 µM; stronger effect = higher value.
Sequence of Beta-2 adrenergic receptor (Homo sapiens) (P07550 whole entry, looked up): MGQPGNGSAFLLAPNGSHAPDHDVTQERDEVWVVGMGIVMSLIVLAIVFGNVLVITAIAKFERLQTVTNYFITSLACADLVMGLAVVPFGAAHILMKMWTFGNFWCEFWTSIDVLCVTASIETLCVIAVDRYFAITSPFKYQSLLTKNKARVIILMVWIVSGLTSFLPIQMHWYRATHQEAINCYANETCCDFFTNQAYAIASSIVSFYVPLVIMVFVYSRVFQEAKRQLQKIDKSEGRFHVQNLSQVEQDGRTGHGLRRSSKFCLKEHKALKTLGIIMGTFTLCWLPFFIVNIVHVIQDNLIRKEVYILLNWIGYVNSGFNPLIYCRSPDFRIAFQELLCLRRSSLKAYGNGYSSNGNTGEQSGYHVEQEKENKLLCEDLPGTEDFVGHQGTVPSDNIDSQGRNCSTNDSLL
Assay [11] deals with AP-2 complex subunit beta (Homo sapiens) (UniProt P63010). Kind of assay: inhibitors of arrestin peptide binding to AP2, pilot screen, biochemical, validation set, GST-AP2 beads, flow cytometry (AID 504541;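 active means inhibition above 54%, about 3 SD of non-fluorescent compounds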;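 further: AP2 carries R879A mutation and is captured from E. coli lysate; bead-bound FITC arrestin peptide fluorescence measuring arrestin peptide binding to AP2; 0% = DMSO wells and 100% = excess unlabeled arrestin peptide control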). The conditions noted are these: FITC arrestin peptide, at 10 µM, stronger effect = higher value, AP2 beta2 appendage fragment, R879A mutant.
Sequence of AP-2 complex subunit beta (Homo sapiens) (P63010 whole entry, looked up, the tested form may be a part, one chain of several): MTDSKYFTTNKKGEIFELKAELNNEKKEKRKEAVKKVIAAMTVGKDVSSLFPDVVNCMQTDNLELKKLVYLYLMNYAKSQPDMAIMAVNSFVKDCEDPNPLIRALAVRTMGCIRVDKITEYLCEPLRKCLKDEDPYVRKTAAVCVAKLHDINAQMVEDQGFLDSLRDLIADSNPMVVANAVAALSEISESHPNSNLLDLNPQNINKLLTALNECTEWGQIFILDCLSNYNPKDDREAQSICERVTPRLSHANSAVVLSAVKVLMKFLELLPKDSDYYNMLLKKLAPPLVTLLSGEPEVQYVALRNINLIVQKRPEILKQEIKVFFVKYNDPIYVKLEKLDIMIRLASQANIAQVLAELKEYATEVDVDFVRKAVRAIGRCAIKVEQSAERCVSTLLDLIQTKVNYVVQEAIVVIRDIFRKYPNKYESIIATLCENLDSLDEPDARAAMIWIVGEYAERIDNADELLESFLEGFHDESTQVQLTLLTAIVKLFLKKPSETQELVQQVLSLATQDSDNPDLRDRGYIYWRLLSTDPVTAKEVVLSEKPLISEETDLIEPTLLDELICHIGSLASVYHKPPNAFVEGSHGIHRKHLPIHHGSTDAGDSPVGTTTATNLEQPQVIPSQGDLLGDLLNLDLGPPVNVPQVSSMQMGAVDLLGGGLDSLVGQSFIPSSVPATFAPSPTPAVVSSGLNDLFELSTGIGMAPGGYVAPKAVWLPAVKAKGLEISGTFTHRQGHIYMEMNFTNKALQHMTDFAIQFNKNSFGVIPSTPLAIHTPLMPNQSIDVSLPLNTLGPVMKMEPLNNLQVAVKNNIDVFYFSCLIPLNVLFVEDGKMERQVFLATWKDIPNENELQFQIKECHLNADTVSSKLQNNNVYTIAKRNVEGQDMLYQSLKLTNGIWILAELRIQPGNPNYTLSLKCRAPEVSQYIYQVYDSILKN
Assay [12] is described as follows: yeast V-ATPase proton transport modulators, S. cerevisiae, pHLuorin, HTS validation (AID 504600; in the data active means response above about 15%;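 further: plate controls were DMSO for no effect and reference compound for full effect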). The conditions noted are these: S. cerevisiae pHLuorin cytosolic pH, at 10 µM, stronger effect = higher value.
The subject of assay [13] is anti-desmoglein-3 scFv antibody binding to human DSG3. Kind of assay: inhibitors of anti-DSG3 scFv binding to DSG3, pilot screen, biochemical, validation compound set, bead-based, flow cytometry (AID 588368;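 active means binding below the plate cutoff, the plate median minus 3 SD, with a reading above zero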;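 further: signal is the median channel fluorescence of bead-bound GFP antibody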). The following applies: Protein G beads, DSG3-Fc, scFv-GFP binding, at 10 µM, stronger effect = lower value.
A short description of assay [14]: inhibitors of fungal efflux pumps CDR1, CDR2, MDR1, pilot screen, validation compound set, multiplex, phenotypic (AID 588506;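 active means efflux inhibition above 0.42, the validation set average plus 4 SD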;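 further: Nile Red retained in cells so higher fluorescence means more efflux inhibition; 0 = negative control wells and 1 = enniatin B 25 µM full block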). The conditions noted are these: S. cerevisiae pump-expressing triplex, Nile Red efflux flow cytometry; at 10 µM; stronger effect = higher value; the pumps come from Candida albicans.
The target of assay [15] is ATP-binding cassette sub-family B member 6 (Homo sapiens) (UniProt Q9NP58). Kind of assay: ABCB6 transporter inhibitors, pilot screen, K562-ABCB6 cells, flow cytometry, validation set (AID 588550;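 active means inhibition above the screen-wide mean plus 3 SD, about 51%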;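 further: 0% = DMSO wells and 100% = benzethonium chloride 70 µM positive control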). The conditions noted are these: K562-ABCB6 porphyrin accumulation, 1 h, at 10 µM, stronger effect = higher value.
Sequence of ATP-binding cassette sub-family B member 6 (Homo sapiens) (Q9NP58 whole entry, looked up): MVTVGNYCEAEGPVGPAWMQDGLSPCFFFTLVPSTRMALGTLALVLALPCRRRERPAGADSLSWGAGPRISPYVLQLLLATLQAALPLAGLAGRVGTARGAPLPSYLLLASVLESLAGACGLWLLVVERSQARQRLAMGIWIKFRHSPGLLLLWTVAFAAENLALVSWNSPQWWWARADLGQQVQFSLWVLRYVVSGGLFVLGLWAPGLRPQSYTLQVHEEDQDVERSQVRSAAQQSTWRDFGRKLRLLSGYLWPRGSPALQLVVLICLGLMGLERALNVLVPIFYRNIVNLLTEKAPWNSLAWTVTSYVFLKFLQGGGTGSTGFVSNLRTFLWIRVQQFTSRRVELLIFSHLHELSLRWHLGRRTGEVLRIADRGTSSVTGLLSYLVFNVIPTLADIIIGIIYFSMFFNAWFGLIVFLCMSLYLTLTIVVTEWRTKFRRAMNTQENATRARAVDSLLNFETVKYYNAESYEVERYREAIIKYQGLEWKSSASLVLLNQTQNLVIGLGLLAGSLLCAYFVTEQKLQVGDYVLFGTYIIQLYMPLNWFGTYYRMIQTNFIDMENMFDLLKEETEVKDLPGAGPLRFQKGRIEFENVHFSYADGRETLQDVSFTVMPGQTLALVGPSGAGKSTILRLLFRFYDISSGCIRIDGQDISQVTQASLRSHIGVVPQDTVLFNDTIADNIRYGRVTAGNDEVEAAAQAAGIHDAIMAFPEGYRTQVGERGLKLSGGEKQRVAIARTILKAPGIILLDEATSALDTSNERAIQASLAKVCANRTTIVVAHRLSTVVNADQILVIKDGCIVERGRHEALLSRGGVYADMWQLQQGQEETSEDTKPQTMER
A short description of assay [16]: promoters of myeloid differentiation in arrested cells, primary screen, cell-based, GFP/MAC1 double positive, flow cytometry, validation set (AID 588685;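 active means differentiation response of at least 50%, scaled between solvent and reference control, from cells with both markers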;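 further: compound exposure lasts four days before antibody staining and flow analysis; 0% = DMSO wells and 100% = 5 µM fulvestrant positive control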). The conditions noted are these: ER-HoxA9 marrow cells, stronger effect = higher value, normalized: vehicle 0, fulvestrant 100.

By inhibition is commonly meant the relative decrease from the control value, in per cent. Consider `COc1cc2oc(-c3ccc(O)cc3)cc(=O)c2c(OC)c1O`, for which, in [1], the percent of DMSO control GFP is 100% (inactive). Also, the GFP response vs DMSO was 101% (inactive) in assay [2] and 88.2% (inactive) in assay [4]. Further, the percent response of DMSO control in assay [3] is 104% (inactive). The GFP response, % of DMSO in assay [5] is 98% (inactive). Besides, the double positive events in assay [6] came to 56.3%. Besides, in assay [6], the vesicle binding response is 118% (inactive). Further, the inhibition in [7] is -11.8% (inactive); in assay [11], -0.6% (inactive); in [15], 0% (inactive). In addition, in assay [8], the superoxide response (% of plate) is 107% (inactive). Also, the aptamer binding inhibition in assay [9] was 3% (inactive). Moreover, the response in assay [10] was -2.51% (inactive); in [12], -4.25% (inactive). Also, the binding (% of control) in [13] is 100% (inactive). Besides, the efflux inhibition (fraction of control) in assay [14] is -0.16 (inactive). In addition, in assay [16], the differentiation response was 8.59% (inactive).
As to `COc1ccc(NC(=O)CC2C(=O)N(C)C(=S)N2Cc2ccncc2)cc1` (stereo not drawn), the percent of DMSO control GFP in [1] is 88% (inactive). Besides, the figures for the GFP response vs DMSO in assay [2] and in [4] were 123% (inactive) and 75.4% (inactive), respectively. Besides, the percent response of DMSO control in assay [3] was 97.9% (inactive). Moreover, the GFP response, % of DMSO in assay [5] is 88.2% (inactive). The compound further gave a double positive events in assay [6] of 54.8%. For the same compound, the vesicle binding response in assay [6] is 194% (inactive). In addition, the inhibition in [7] is 5.49% (inactive); in assay [11], 0.05% (inactive); in assay [15], 8% (inactive). Besides, the superoxide response (% of plate) in assay [8] is 105% (inactive). For the same compound, the aptamer binding inhibition in [9] is 0% (inactive). The values for the response in assay [10] and in [12] were -1.13% (inactive) and -1.16% (inactive), respectively. The binding (% of control) in [13] is 100% (inactive). The efflux inhibition (fraction of control) in assay [14] was 0.01 (inactive). Besides, in assay [16], the differentiation response is 1.64% (inactive).
In the case of `Cc1cccc(Oc2coc3cc(OC(=O)c4cncc(Br)c4)ccc3c2=O)c1`, in assay [1], the percent of DMSO control GFP was 98% (inactive). Further, the GFP response vs DMSO in assay [2] was 111% (inactive); in assay [4] it was 126% (inactive). For the same compound, in assay [3], the percent response of DMSO control was 95.8% (inactive). The GFP response, % of DMSO in assay [5] is 100% (inactive). For the same compound, in [6], the double positive events was found to be 64.8%. Besides, the vesicle binding response in assay [6] is 224% (inactive). For the same compound, the inhibition in [7] is -4.52% (inactive); in [11], -11.9% (inactive); in assay [15], 103% (active). Further, in assay [8], the superoxide response (% of plate) was 78.9% (inactive). Further, in [9], the aptamer binding inhibition was 1% (inactive). The response was 9.93% (inactive) in [10] and 1.76% (inactive) in assay [12]. The binding (% of control) in assay [13] is 99.1% (inactive). Further, in [14], the efflux inhibition (fraction of control) is 0.33 (inactive). The differentiation response in assay [16] was 10.4% (inactive).
Take `CCOC(=O)Cn1c(C)cc(=O)c2ccccc21`: the percent of DMSO control GFP in [1] is 97.6% (inactive). Moreover, the values for the GFP response vs DMSO in [2] and in assay [4] were 114% (inactive) and 117% (inactive), respectively. Moreover, the percent response of DMSO control in assay [3] was 91% (inactive). In [5], the GFP response, % of DMSO was 103% (inactive). In assay [6], this compound showed a double positive events of 59.9%. The vesicle binding response in [6] is 226% (inactive). In addition, the inhibition in assay [7] was 10.5% (inactive); in assay [11] it was 56.3% (active); in [15] it was 0% (inactive). Also, the superoxide response (% of plate) in assay [8] was 103% (inactive). In addition, the aptamer binding inhibition in assay [9] is 0% (inactive). The response in [10] is 8.73% (inactive); in [12], -4.51% (inactive). Moreover, in assay [13], the binding (% of control) was 92.6% (inactive). The efflux inhibition (fraction of control) in assay [14] is 0.3 (inactive). Also, in [16], the differentiation response is 114% (active).
